Measurements taken from PubChem BioAssay AID1159580 (chemical genetic matrix, 2015).
Where “and” joins values, the source holds several entries; their conditions need not be identical. Equal entries are not always repeated. Hit rate of the full screen: of about 5,500 compounds, about 2,000 (36%) were called active. About 18% were inconclusive and are not listed. Rule as the data show it: active = normalized growth mostly below about 0.91 (no sharp cut-off); inconclusive = no clear call, values can overlap the other calls; inactive = mostly above about 0.92. The list shows a part of the results.

Experiment: chemical genetic growth profiling, strain panel (AID 1159580);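 also: tested at 20 µM; growth read once vehicle control cultures reached saturation at 30 °C; 1 = growth at the plate median or of vehicle wells; lower values mean less growth of the strain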
Conditions: S. cerevisiae deletion strains, growth OD

Measured: normalized growth

C=CCN1CC[C@]23c4c5ccc(O)c4OC2C(=O)CC[C@@]3(O)[C@H]1C5 (stereo partly specified)
inactive: locus YAL013W, strain DEP1, hits give low values 1.01 | locus YAL021C, strain ccr4, hits give low values 0.935 | locus YAL026C, strain drs2, hits give low values 0.979 | locus YAL030W, strain snc1, hits give low values 0.974 | locus YBL061C, strain skt5, hits give low values 0.978 | locus YBR009C, strain hhf1, hits give low values 0.987 | locus YBR021W, strain FUR4, hits give low values 1.01 | locus YBR023C, strain chs3, hits give low values 0.972 | locus YBR171W, strain sec66, hits give low values 0.974 | locus YBR229C, strain ROT2, hits give low values 1 | locus YBR231C, strain swc5, hits give low values 0.969 | locus YBR279W, strain paf1, hits give low values 0.955 | locus YCL011C, strain gbp2, hits give low values 0.941 | locus YCL016C, strain dcc1, hits give low values 0.986 | locus YCL029C, strain bik1, hits give low values 0.996 | locus YCL061C, strain MRC1, hits give low values 0.979 | locus YCL069W, strain vba3, hits give low values 0.946 | locus YCR088W, strain abp1, hits give low values 0.98 | locus YDL005C, strain med2, hits give low values 0.943 | locus YDL035C, strain GPR1, hits give low values 1.02 | locus YDL040C, strain nat1, hits give low values 0.967 | locus YDL074C, strain BRE1, hits give low values 1.05 | locus YDL101C, strain DUN1, hits give low values 1.02 | locus YDL134C, strain PPH21, hits give low values 1 | locus YDL185W, strain tfp1, hits give low values 1.01 | locus YDL192W, strain arf1, hits give low values 0.988 | locus YDR001C, strain nth1, hits give low values 0.971 | locus YDR069C, strain doa4, hits give low values 0.943 | locus YDR101C, strain arx1, hits give low values 0.989 | locus YDR137W, strain rgp1, hits give low values 0.959 | locus YDR150W, strain NUM1, hits give low values 1 | locus YDR159W, strain sac3, hits give low values 0.962 | locus YDR162C, strain NBP2, hits give low values 1.01 | locus YDR195W, strain ref2 0.955 | locus YDR297W, strain sur2, hits give low values 0.962 | locus YDR318W, strain mcm21, hits give low values 1 | locus YDR334W, strain swr1, hits give low values 0.95 | locus YDR335W, strain msn5, hits give low values 0.974 | locus YDR388W, hits give low values 1 | locus YDR392W, strain spt3, hits give low values 0.877 | locus YDR502C, strain sam2, hits give low values 0.984 | locus YEL003W, strain gim4, hits give low values 0.936 | locus YEL037C, strain rad23, hits give low values 0.954 | locus YEL061C, strain CIN8 (second series), hits give low values 0.962 | locus YEL061C, strain CIN8, hits give low values 1.01 | locus YER015W, strain faa2, hits give low values 0.97 | locus YER016W, strain bim1, hits give low values 0.972 | locus YER110C, hits give low values 0.992 | locus YER111C, strain swi4, hits give low values 0.97 | locus YER155C, strain BEM2 (second series), hits give low values 0.979 | locus YER155C, strain BEM2, hits give low values 1.01 | locus YER167W, strain BCK2, hits give low values 0.989 | locus YFR010W, strain ubp6, hits give low values 0.953 | locus YGL078C, strain dbp3, hits give low values 1 | locus YGL086W, strain mad1, hits give low values 0.993 | locus YGL167C, strain pmr1, hits give low values 0.961 | locus YGL173C, strain kem1, hits give low values 0.971 | locus YGL227W, strain vid30, hits give low values 0.97 | locus YGL240W, strain doc1, hits give low values 0.961 | locus YGL248W, strain PDE1, hits give low values 1.01 | locus YGL253W, strain hxk2, hits give low values 0.974 | locus YGR078C, strain PAC10, hits give low values 1.03 | locus YGR135W, strain pre9, hits give low values 0.99 | locus YGR229C, strain SMI1, hits give low values 1 | locus YGR252W, strain gcn5, hits give low values 0.997 | locus YHR013C, strain ard1, hits give low values 0.926 | locus YHR027C, strain rpn1, hits give low values 0.97 | locus YHR030C, strain SLT2, hits give low values 1 and 0.989 | locus YHR079C, strain IRE1 (second series), hits give low values 1 | locus YHR094C, strain hxt1, hits give low values 1 | locus YHR129C, strain ARP1, hits give low values 1.01 | locus YHR142W, strain chs7, hits give low values 0.946 | locus YHR200W, strain rpn10, hits give low values 0.998 | locus YIL066C, strain RNR3, hits give low values 1.01 | locus YIL073C, strain SPO22, hits give low values 1.02 | locus YIL125W, strain kgd1, hits give low values 0.997 | locus YIR030C, strain dcg1, hits give low values 0.997 | locus YJL092W, strain hpr5, hits give low values 0.957 | locus YJL095W, strain BCK1 (second series), hits give low values 0.978 | locus YJL095W, strain BCK1, hits give low values 1.02 and 1 | locus YJL115W, strain asf1, hits give low values 0.957 | locus YJL129C, strain trk1, hits give low values 0.917 | locus YJL134W, strain LCB3, hits give low values 1.01 | locus YJL154C, strain vps35, hits give low values 0.971 | locus YJL164C, strain tpk1, hits give low values 0.984 | locus YJL166W, strain qcr8, hits give low values 0.959 | locus YJL168C, strain set2, hits give low values 1 | locus YJL187C, strain SWE1 (second series), hits give low values 1.03 | locus YJL187C, strain SWE1, hits give low values 0.964 | locus YJR043C, strain POL32, hits give low values 1.03 | locus YJR066W, strain TOR1, hits give low values 0.949
